# APP transl inh – APP translation inhibition; SH-SY5Y APP 5'UTR-luciferase reporter, luminescence; inhibition, % at 2 µM; 190,000 tested, 0.82% active;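 active = inhibition above a set limit, derived from the sample mean plus 3 SD, cut at about 45% in these data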
# Ba/F3 V617F tox – lowers viability of Ba/F3 cells expressing EpoR and JAK2V617F. ATP luminescence. inhibition, % at 5.6 µM. 220,000 tested, 1.1% active. AID 1446;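 active = inhibition above the campaign mean plus 3 SD over all tested compounds, cut at about 24% in these data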;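 also: cytokine-independent growth of Ba/F3 cells driven by EpoR plus mutant JAK2; 0% = DMSO-treated cells and 100% = JAK inhibitor I control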
# IEC-6 cytotox – kills IEC-6 intestinal cells in KLF5 counter-screen; IEC-6 cytotoxicity, luminescence viability; inhibition, % at 5 µM; 290,000 tested, 0.78% active; in the data active = inhibition above about 22%;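 also: 0% = plate median of test compound wells and 100% = cytotoxic reference compound wells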
# BaF3 parental – counter-screen for JAK2V617F inhibitors: parental Ba/F3 viability inhibitors; CellTiter-Glo ATP luminescence; inhibition, % at 5.6 µM; 220,000 tested, 1.1% active; AID 1486;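 active = inhibition above a per-campaign cutoff, the mean inhibition of all tested compounds plus 3 SD, cut at about 27% in these data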;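 also: 0% = DMSO wells and 100% = JAK Inhibitor I control wells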
# KLF5 inhibitor – inhibitors of KLF5 expression | AID 1700 | DLD-1 KLF5 promoter-luciferase reporter, luminescence | 290,000 tested, 0.23% active | inhibition, % at 5 µM;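 active = inhibition above a per-plate limit of that plate's mean compound inhibition plus 3 SD, cut at about 60% in these data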;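 also: 0% = DMSO wells and 100% = LY294002 at 200 µM; higher means less KLF5 promoter-driven luciferase light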
# * marks the source's active call; other numbers are inactive results; nt = no result shown. Sampled rows, rich in hits. Any-hit rate of the full collection: about 1.8%.
SMILES,APP transl inh,Ba/F3 V617F tox,IEC-6 cytotox,BaF3 parental,KLF5 inhibitor
O=C(NCC1CCCO1)c1cc(-c2ccc(F)cc2)no1 (stereo unspecified),nt,nt,-5.0,nt,-90.8
Cc1cccc(Nc2nc(N3CCCCC3)nc(N3CCCCC3)n2)c1,8.2,2.9,0.3,0.5,-7.3
CCOc1ccccc1NC(=O)C1CCN(S(C)(=O)=O)CC1,nt,nt,-4.7,nt,-10.1
CCCCCCCNC1=CC(=O)CC(c2ccco2)C1 (stereo unspecified),-18.9,29.2*,4.9,37.9*,3.6
CCSc1nc(-c2ccccc2)nc(C(Cl)Cl)n1,47.1*,-2.2,3.9,3.6,-13.3
Cc1cc(C)c(NS(=O)(=O)c2cccc3cccnc23)c(C)c1,12.3,-0.7,-0.8,-2.4,-25.2
CCOc1ccc(CCNC(=O)C2CCN(S(=O)(=O)N3CCCCC3)CC2)cc1OCC,2.2,-1.2,-1.4,92.6*,-15.9
COc1cccc(Cn2c(NCc3ccco3)nc3c2c(=O)n(C)c(=O)n3C)c1,-9.5,59.4*,10.3,85.9*,7.9
O=C(Nc1ccc(N2CCN(Cc3ccccc3F)CC2)cc1)c1ccccc1[N+](=O)[O-],6.5,-2.9,-2.3,5.2,-4.8
CC(NC(=O)Cn1ncc(Cl)c(Cl)c1=O)C12CC3CC(CC(C3)C1)C2 (stereo unspecified),96.2*,62.6*,25.4*,74.6*,-6.2
Cn1c(N)c(C(=O)COC(=O)CC2CC3CCC2C3)c(=O)n(C)c1=O (stereo unspecified),-11.5,-0.8,6.5,59.7*,-9.1
COC(=O)N/N=C/c1cc(N=Nc2ccccc2)ccc1O,nt,0.1,-0.4,6.9,-39.0
CCC(=O)N/C(N)=N/c1nc(C)c2cc(C)c(C)cc2n1,nt,38.2*,4.3,53.0*,-11.0
CC(=O)c1ccc(Nc2nc(=O)c3cccnc3s2)cc1,4.4,3.3,1.0,7.1,-85.3
O=c1cc(-c2c(F)c(F)c(F)c(F)c2F)oc2c(F)c(F)c(F)c(F)c12,96.8*,-1.5,-0.2,1.0,-33.1
CCOC(=O)N1CCN(Cc2nc3cc(NC(=O)CC)ccc3n2C)CC1,nt,nt,-5.5,nt,-20.5
Cc1ccccc1CCNC(=O)Cn1ccc2cc(S(=O)(=O)N3CCCC3)ccc21,nt,nt,1.3,nt,3.1
COc1ccc(/C=N/n2cnc3c([nH]c4ccc(C)cc43)c2=O)cc1CN1CCCC1,nt,3.6,6.2,5.8,-12.9
N#Cc1c(NCCN)nc(NCc2ccccc2)c2c1CCN(Cc1ccccc1)C2,-5.8,3.3,-5.7,4.6,-14.9
COc1cccc(/C=N/NC(=O)c2cc3c(OC)cccc3[nH]2)c1O,45.3*,-3.3,-0.4,0.7,-10.0
O=C(Nc1ccc(F)cc1F)Nc1ccc(F)cc1F,-45.3,17.8,-0.9,55.7*,-68.5
C/C(=N/Nc1ccc([N+](=O)[O-])cc1)c1ccc(C)cc1C,-16.6,1.9,5.1,9.6,-57.8
Cc1ccc(C)c(NC(=O)C[n+]2ccccc2)c1,nt,nt,1.6,nt,-14.4
Brc1ccc(-c2csc(-c3c[nH]c4ccccc34)n2)cc1,-37.6,1.6,1.8,0.8,-21.9
Cn1c(-c2cccc([N+](=O)[O-])c2)[n+](C)c2ccccc21,-0.9,58.0*,3.2,70.5*,0.6
SMILES,APP transl inh,Ba/F3 V617F tox,IEC-6 cytotox,BaF3 parental,KLF5 inhibitor
CC#CCNCc1ccccc1,-2.1,2.4,-5.7,34.5*,-42.3
COc1cc(/C=N\NC(=O)CNC(=O)C2COc3ccccc3O2)ccc1O (stereo unspecified),-0.8,0.0,-1.4,6.5,1.8
CCOc1cccc(/C=N/NC(=S)Nc2cc(S(=O)(=O)N3CCOCC3)ccc2N2CCOCC2)c1O,54.3*,-0.1,-1.0,2.5,-3.2
CCCN(Cc1cc2cc(OC)ccc2[nH]c1=O)C(=O)c1ccncc1,4.5,3.2,11.4,7.1,4.9
CCC(O)C1CCN(C(=O)c2cc(COc3ccc4ncccc4c3)on2)CC1 (stereo unspecified),4.0,47.5*,13.7,67.6*,41.6
Cc1ccc(C(=O)Nc2ncc(Cc3ccc(SC(F)F)cc3)s2)cc1,92.6*,3.3,2.2,1.9,32.7
COCCCNC(=S)NNC(=O)c1cc(Cl)c(O)c(Cl)c1,nt,-5.6,1.2,-1.3,-10.8
COc1ccccc1NC(=O)C(CC=C(Cl)Cl)C(C)=O (stereo unspecified),4.6,-6.8,4.1,39.1*,2.1
CCOc1ccc(N2C(=O)Nc3ccc(Br)cc3C2(O)C(=O)NCCN(C)C)cc1 (stereo unspecified),nt,nt,1.1,nt,-33.8
Cc1cccc(NS(=O)(=O)c2cnc[nH]2)c1,3.7,3.9,4.4,92.8*,-19.8
COC(=O)Cc1n[nH]c(=S)[nH]c1=O,49.6*,-1.7,-5.9,4.4,-10.5
Cc1ccc(N(C)C(=O)c2cc(S(=O)(=O)N3CCCC3)cn2C)cc1,nt,nt,-5.8,nt,-23.4
O=C(COC(=O)C1CC(=O)N(Cc2ccccc2)C1)Nc1ccc2c(c1)OCO2 (stereo unspecified),52.6*,-3.9,3.2,-0.6,-31.4
S=C1SCN(Cc2ccccc2)CN1Cc1ccccc1,nt,nt,-4.5,nt,-2.9
Cc1ccc(N=Nc2ccc(O)c3ncccc23)cc1C,26.6,-0.6,3.5,3.7,-26.6
O=C(Nc1ncc(Cc2cccc([N+](=O)[O-])c2)s1)c1ccco1,-46.8,17.9,6.1,27.2*,3.4
O=C(NCCc1ccccc1)C1=CCN(S(=O)(=O)c2ccccc2)CC1,nt,nt,0.0,nt,-41.9
Cc1ccc(C(=O)C[n+]2cccc3cc(C)ccc32)cc1,10.5,4.6,2.1,70.0*,-11.0
N#Cc1c(NC(=O)c2cnccn2)sc2c1CCCC2,-51.3,3.1,-0.8,4.5,-70.0
Cc1ccc(-n2cc(CNCC3CC(=O)N(C4CC4)C3)c(-c3cccc(C)c3)n2)cc1 (stereo unspecified),1.1,-0.4,7.5,8.3,-29.4
CC1CCC(C(C)C)C(OC(=O)Cn2c(-c3ccc(F)cc3)[n+](C)c3ccccc32)C1 (stereo unspecified),-2.6,98.2*,5.1,82.1*,-8.5
CN1CCN(CCCN(Cc2ccco2)C(=S)Nc2ccc(Cl)cc2)CC1,-14.9,40.4*,2.2,29.0*,-6.6
CCOC(=O)C1(CC2CC2)CCN(Cc2cc(Cl)c(O)c(OC)c2)CC1,-5.8,0.9,-1.7,2.9,-27.2
Cn1cc(CN2CCN(c3ccc(Cl)cn3)CC2)c(-c2ccccc2F)n1,7.4,-0.6,-2.4,-0.6,-23.8
Cc1ccc2nc(N(CCCN(C)C)C(=O)c3sc4ccccc4c3Cl)sc2c1,3.5,-1.0,-2.1,3.1,-6.9
SMILES,APP transl inh,Ba/F3 V617F tox,IEC-6 cytotox,BaF3 parental,KLF5 inhibitor
C=CCn1c(NCCc2ccccc2)nc2c1c(=O)n(C)c(=O)n2C,-0.8,4.8,-1.0,30.9*,-27.1
C(#Cc1ccccc1)C[N+]1(CC#Cc2ccccc2)CCCCC1,2.0,86.5*,-0.6,69.4*,12.0
CCCOc1cccc(-c2cc(C(=O)NNC(=S)NCC)c3ccccc3n2)c1,53.1*,1.7,2.9,3.3,-30.3
COc1ccc(C(=O)COC(=O)CNS(=O)(=O)c2ccc(C)cc2)cc1,3.1,-1.0,0.7,5.5,5.8
C[C@H](NC(=O)Nc1cccc(Br)c1)C(=O)O,nt,-1.8,2.8,-2.7,-14.7
O=C(CNC(=O)c1cccc(F)c1)N/N=C/c1cc(Br)ccc1OC(=O)/C=C/c1ccco1,52.5*,-0.6,8.7,6.1,-3.4
O=C(O)c1cccc(-c2ccc(/C=N/NC(=O)c3cccnc3)o2)c1,-5.0,0.0,-6.8,28.4*,-46.7
CCN1CCc2c(C#N)c(NCc3ccccc3)nc(N(CC)CC)c2C1,4.8,18.7,-11.3,49.7*,-5.7

# Screening data deposited in PubChem by several laboratories.
